Several values for one entry are separate records, joined by “and”; a condition that tells them apart may be missing. Equal entries are not always repeated. A number with no mark means an inactive call. For part of these data: Results with a measured potency or affinity are listed apart. Activity calls are given as the source filed them. The rule behind the calls is not given here.

efficacy, outcome and AC50 data for 31 molecules are collected here from PubChem BioAssay (NCATS).

For assay [1] the following is noted: Ebola virus entry assay, green fluorescence channel.
For assay [2] the following is noted: Ebola virus entry assay, blue channel fluorescence.
For assay [3] the following is noted: Ebola virus entry assay, ratio channel.
For assay [4] the following is noted: Ebola virus entry assay, green channel fluorescence.
For assay [5] the following is noted: Ebola virus entry assay, reporter ratio channel; AC50: Channel type: primary unless noted; outcome: Channel type: primary unless noted.
The conditions of assay [6]: Ebola virus entry assay, blue channel (ratio component).
Throughout, for efficacy: 0% is about no effect.

For the molecule `CN1CC(=O)N/C1=N/C(=O)Nc1cccc(Cl)c1`, the efficacy in assay [1] was -15.3%. Besides, the molecule was called inactive in assay [2], in assay [3], in assay [4], in assay [5] and in assay [6].
For the molecule `Cc1ncc(CNC(=O)N(CCCl)N=O)c(N)n1`, the efficacy in assay [1] was 16.2%. For the same molecule, the molecule was called inactive in assay [2], in assay [3], in assay [4], in assay [5] and in assay [6].
As for `CN(C)CCc1ccc(O)cc1`, in assay [1], the efficacy is -10.6%. Moreover, the result in assay [2], in assay [3], in assay [4], in assay [5] and in assay [6] was inactive.
Consider `FC(F)(F)c1cccc(C2=CCN(CCc3ccc4ccccc4c3)CC2)c1`, for which the efficacy in assay [1] is -24.5%. Moreover, the call in assay [2], in assay [3], in assay [4], in assay [5] and in assay [6] was inactive.
With `CC[N+](CC)(CC)CC`, the efficacy in assay [1] is -18.6%. Further, the molecule was called inactive in assay [2], in assay [3], in assay [4], in assay [5] and in assay [6].
As for `CC[N+]1(C)CCCC(OC(=O)C(O)(c2ccccc2)c2ccccc2)C1` (stereo not given), in assay [1], the efficacy was 26%. The molecule was called inactive in assay [2], in assay [3], in assay [4], in assay [5] and in assay [6].
Consider `CC(C)Oc1ccc2c(=O)c(-c3ccccc3)coc2c1`, for which the efficacy in assay [1] is 27.1% and 23.5%. Moreover, the outcome in assay [2], in assay [3], in assay [4], in assay [5] and in assay [6] was inactive.
As usually defined, the AC50 is the midpoint of the concentration-response curve, whichever way the signal moves. Consider `Clc1ccc(COC(Cn2ccnc2)c2ccc(Cl)cc2Cl)cc1` (stereo not given), for which, in assay [1], the efficacy was -214%. In addition, the AC50 is 10 µM (active) in assay [2], 3.55 µM (active) in assay [3] and 3.55 µM (active) in assay [5].
For the molecule `CC(C)(C)NCC(O)c1cc(Cl)c(N)c(Cl)c1` (stereo not given), the efficacy in assay [1] is -12%. Moreover, the result in assay [2], in assay [3], in assay [4], in assay [5] and in assay [6] was inactive.
With `COC[C@@H](NC(C)=O)C(=O)NCc1ccccc1`, the efficacy in assay [1] was -31.5%. For the same molecule, the outcome in assay [2], in assay [3], in assay [4], in assay [5] and in assay [6] was inactive.
As to `CCCN1CCC[C@@H]2Cc3[nH]ncc3C[C@H]21`, the efficacy in assay [1] is -15.1%. Moreover, the call in assay [2], in assay [3], in assay [4], in assay [5] and in assay [6] was inactive.
For the molecule `C[C@@H]1CC(=O)NN=C1c1ccc(NN=C(C#N)C#N)cc1`, the efficacy in assay [1] was -24% and 20%. For the same molecule, the result in assay [2], in assay [3], in assay [4], in assay [5] and in assay [6] was inactive.
As for `CCCC1CCCCN1` (stereo not given), the efficacy in assay [1] is -19.4%. Also, the outcome in assay [2], in assay [3], in assay [4], in assay [5] and in assay [6] was inactive.
Regarding `CCCc1nc2c(C)cc(-c3nc4ccccc4n3C)cc2n1Cc1ccc(-c2ccccc2C(=O)O)cc1`, in assay [1], the efficacy is 21.4%. Further, the molecule was called inactive in assay [2], in assay [3], in assay [4], in assay [5] and in assay [6].
In the case of `O=C(NC(O)C(Cl)(Cl)Cl)NC(O)C(Cl)(Cl)Cl` (stereo not given), the efficacy in assay [1] is 18%. In addition, the outcome in assay [2], in assay [3], in assay [4], in assay [5] and in assay [6] was inactive.
`CC(=O)SC[C@@H](C)C(=O)N1CCC[C@H]1C(=O)N[C@@H](Cc1ccccc1)C(=O)O`: the efficacy in assay [1] is 13.4%. Besides, the call in assay [2], in assay [3], in assay [4], in assay [5] and in assay [6] was inactive.
Turning to `c1ccc2c(c1)OCC(C1=NCCN1)O2` (stereo not given), the efficacy in assay [1] was 12.1%. In addition, the result in assay [2], in assay [3], in assay [4] and in assay [6] was inactive. Moreover, the AC50 in assay [5] is 35.5 µM (active).
`Oc1cc(Cl)ccc1Oc1ccc(Cl)cc1Cl`: the efficacy in assay [1] was -133%. Moreover, the AC50 in assay [2] was 15.8 µM (active); in assay [3] it was 7.08 µM (active) and 14.1 µM (active); in assay [5] it was 7.08 µM (active) and 14.1 µM (active).
As for `NC(=O)N/N=C/c1ccc([N+](=O)[O-])o1`, in assay [1], the efficacy was 31.4%. Further, the call in assay [2], in assay [3], in assay [4], in assay [5] and in assay [6] was inactive.
Take `CC1NCCOC1c1ccccc1` (stereo not given): the efficacy in assay [1] was -41.7%. In addition, the outcome in assay [2], in assay [3], in assay [4], in assay [5] and in assay [6] was inactive.
With `Clc1cccc(N2CCNCC2)c1`, the efficacy in assay [1] is 26.6%. Further, the outcome in assay [2], in assay [3], in assay [4], in assay [5] and in assay [6] was inactive.
On to `Nc1ccncc1`, for which the efficacy in assay [1] was -10%. Also, the call in assay [2], in assay [3], in assay [4], in assay [5] and in assay [6] was inactive.
Turning to `N#CC(C#N)=Cc1ccc(O)c(O)c1`, the efficacy in assay [1] is -17.1%. The call in assay [2], in assay [3], in assay [4], in assay [5] and in assay [6] was inactive.
Regarding `O=[N+]([O-])c1cc([As](=O)(O)O)ccc1O`, the efficacy in assay [1] was -13%. Moreover, the result in assay [2], in assay [3], in assay [4], in assay [5] and in assay [6] was inactive.
On to `NP(N)(=O)NC(=O)c1ccc(F)cc1`, for which the efficacy in assay [1] is -25%. Besides, the molecule was classed as inactive in assay [2], in assay [3], in assay [4], in assay [5] and in assay [6].
Regarding `CC(C)(N)Cc1ccc(Cl)cc1`, the efficacy in assay [1] is 29.5%. The result in assay [2], in assay [3], in assay [4], in assay [5] and in assay [6] was inactive.
Turning to `Cc1cc2c(C(C)C)c(O)c(O)c(C=O)c2c(O)c1-c1c(C)cc2c(C(C)C)c(O)c(O)c(C=O)c2c1O`, the efficacy in assay [1] is 104%. Moreover, the AC50 in assay [2] and in assay [5] was 39.8 µM (active) throughout. The outcome in assay [3] was inactive.
For the molecule `Cn1cnc2c(F)c(Nc3ccc(Br)cc3Cl)c(C(=O)NOCCO)cc21`, the efficacy in assay [1] is 24.6%. Besides, the call in assay [2], in assay [3], in assay [4], in assay [5] and in assay [6] was inactive.
`COc1ccc2c(c1OC)CN1CCc3cc4c(cc3C1C2)OCO4` (stereo not given): the efficacy in assay [1] is -21%. For the same molecule, the outcome in assay [2], in assay [3], in assay [4], in assay [5] and in assay [6] was inactive.
In the case of `C=CCN1CC[C@]23c4c5ccc(O)c4O[C@H]2C(=O)CC[C@@]3(O)[C@H]1C5`, in assay [1], the efficacy was 15.7%. For the same molecule, the molecule was classed as inactive in assay [2], in assay [3], in assay [4], in assay [5] and in assay [6].
In the case of `OCCOc1ccccc1`, the efficacy in assay [1] was -12.5%. The molecule was classed as inactive in assay [2], in assay [3], in assay [4], in assay [5] and in assay [6].
